Laboratory results: PubChem BioAssay AID652128 (Broad Institute, 2013)
The other results are listed elsewhere or left out. Inconclusive results are not listed. Activity calls are given as the source filed them.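 The calls were made as follows: active = fitted half-maximal concentration for signal loss at or below twice the highest dose tested, in every separate run (actives reach about 64 µM in these data); inconclusive = runs disagree, or flat partial signal loss, or poor fit; inactive = the rest.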

assay: DNA-binding compounds via dye displacement, dose response, artefact control for RAD52 inhibitor project, biochemical, fluorescence polarization, cherry-pick (AID 652128); settings: Salmon sperm DNA/acridine orange FP displacement

AC50, active:
CCN(CC)CCCNC(=O)c1cc2c(=O)[nH]c3ccc(C)cc3c2s1 49.6 µM
Cc1cc(C)c2nc3nc(C)cc(C)c3c(N)c2c1 30 µM

outcome, inactive:
CCN(CC)CCNC(=O)c1ccc(NC(=O)c2cc(-c3ccncc3)nc3ccccc23)cc1
CCOCCCNC(=S)Nc1ccc2nc(N3CCN(CC)CC3)cc(C)c2c1
CC(C)[C@@H](C)/C=C/[C@@H](C)[C@H]1CC[C@@H]2[C@]1(C)CCC1[C@]23C=C[C@]2(C[C@@H](O)CC[C@]12C)N(c1ccc([N+](=O)[O-])cn1)O3 (stereo not given in full)
Cc1cc2oc3ccc(NCCC4CCCN4C)cc3c(=O)c2cc1C (stereo not given)
C=Cn1cc[n+](CC(=O)c2ccc(OC)c(OC)c2)c1
COc1ccc(NC(=O)C2C3CCC(O3)C2C(=O)O)cc1OC (stereo not given)
CCN(CC)CCN(C(=O)c1ccc2c(c1)CCCC2)c1nc2c(OC)cccc2s1
O=C(/C=C/c1cn(-c2ccccc2)nc1-c1ccc2c(c1)OCCO2)NCCCN1CCOCC1
CC(C)C(=O)N1CC(=O)Nc2ccc(F)cc2C1c1ccc(F)cc1 (stereo not given)
CN(C)CCNC(=O)c1cccc(-c2cnc3c(NC=O)cc(-c4cccc(C(F)(F)F)c4)cn23)c1
CC(=O)c1cccc(-c2cnc3c(NC=O)cc(-c4ccc(N5CCN(C)CC5)cc4)cn23)c1
Cc1cccc(NC(=S)NC23CN4CN(CN(C4)C2)C3)c1
CN(C)CCN1CCN(c2cc(-c3cccc(Cl)c3)nc3ccnn23)CC1
